TDP1 block = blocks human tyrosyl-DNA phosphodiesterase 1; Q9NUW8; hit rate 0.28% among 350,000; Potency, µM (series often up to 130 µM), for inactives: top-dose activity change, negative = inhibition, hits mostly inhibitors; recombinant TDP1, AlphaScreen DNA substrate cleavage; further: potency means the concentration at half of the fitted maximal effect; nearly all actives have a fitted effect of over 40% in size
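Steps: enzyme plus compound, 15 min RT; add biotin/phosphotyrosine-FITC oligonucleotide (15 nM final), react 5 min; add donor/acceptor beads (10 ug/ml final), 10 min; read AlphaScreen. Tdp1 at 1 nM final.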
DT40 TDP1 CPT = growth inhibition of DT40 Tdp1-/-;hTDP1 cells with camptothecin (screen for TDP1 inhibitors); chicken DT40 Tdp1-/-;hTDP1 cells + 20 nM CPT, ATP luminescence, 48 h; Potency, µM (series often up to 46.2 µM), for the others: at the top dose activity change, negative = growth inhibition, actives largely listed as inhibitors; hit rate 12% among 420,000; further: potency means the concentration at half of the fitted maximal effect; nearly all actives have a fitted effect of over 55% in size
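Cell growth measured by CellTiter-Glo luminescence after a minimum 48 h, 37 C compound exposure with 20 nM CPT in Tdp1-knockout DT40 cells stably expressing hTDP1, seeded 400/well; qHTS titration format.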
ELG1 DNA repair = inhibitors of ELG1-dependent DNA repair in HEK293T cells; hit rate 2.3% among 330,000; HEK293T ELG1-luciferase reporter, luminescence, 16 h; DNA damage induced by 5-fluorouridine; Potency, µM (series often up to 46.1 µM), for inactives: top-dose activity change, negative = inhibition, hits mostly inhibitors; further: potency means the concentration at half of the fitted maximal effect; nearly all actives have a fitted effect of over 55% in size
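5-Fluorouridine DNA damage + compound/DMSO, 2,000 cells/well, 16 h, 37 °C/5% CO2. ONE-Glo, 30 min RT, luminescence. Readout = decrease in reporter signal.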
Giardia kill = Giardia lamblia killing; Giardia lamblia trophozoite viability; activity change, % at 7.66 µM, hits read low; hit rate 0.15% among 340,000; in the data active means activity change below about -80%; inconclusive means between about -30% and that limit;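 further: parasites exposed to compound for two days anaerobically before the ATP read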
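Trophozoite viability was measured as ATP-dependent luminescence, read 15-30 min after reagent addition. Before that, parasites at 100 cells/well were exposed to compounds for 48 h, anaerobically, at 37 deg C.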
IL1B secr inh = inhibitors of inflammasome signaling (IL-1 beta secretion) | activity change, % at 57.5 µM | THP-1 LPS/ATP IL-1B secretion, AlphaLISA, 16 h; stronger effect = lower value | hit rate 4.7% among 360,000; in the data active means activity change below about -50%; inconclusive means mostly about -30% to -49%
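Secreted IL-1B measured by AlphaLISA bead assay after 16 h compound exposure of THP-1 cells; compounds (final up to 57.5 uM) added 1 h before LPS (250 ng/mL) and ATP (1.25 mM) stimulation; lower signal means less secretion.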
DT40 TDP1 no CPT = qHTS for Inhibitors of human tyrosyl-DNA phosphodiesterase 1 (TDP1): qHTS in cells in absence of CPT; DT40 Tdp1-/- hTDP1 cells, no CPT, ATP luminescence, 48 h; Potency, µM (titrated, usually from 46.2 µM), for inactives: top-dose activity change, negative = growth inhibition, most hits filed as inhibitors; hit rate 15% among 420,000; AID 686978, 2013; further: potency means the concentration at half of the fitted maximal effect; nearly all actives have a fitted effect of over 55% in size
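Cells were dispensed at 400 per well, compounds added by pin tool, plates incubated ≥48 hr at 37 °C, then CellTiter-Glo added for 30 min at room temperature before luminescence reading. Line: DT40 Tdp1-/- complemented with hTDP1; camptothecin omitted.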
* marks the source's active call; other numbers are inactive results; u = inconclusive; x = not tested or not shown; [ ] = remark or other dose. This is a sample that favours compounds with a hit; in the whole collection about 19% have one here. Unless noted, the call rests on the fitted dose curve; in most records, active means well fitted curve in the direction sought with a large enough effect; inconclusive means small, poorly fitted or top-dose-only effect, or another doubt; inactive means no such curve, though single readings can be large; an effect the other way counts as inactive or inconclusive. On the % scale 0 is the no-effect control and ±100 the full control effect.

SMILES | TDP1 block | DT40 TDP1 CPT | ELG1 DNA repair | Giardia kill | IL1B secr inh | DT40 TDP1 no CPT
O=C(NNc1c2ccccc2nc2ccccc12)c1ccccc1Cl | x | -23% | -8% | -18 | 60 | u
Cc1cc(C(C)(C)C)cc(C)c1C[n+]1ccc2ccccc2c1 | x | 0.41µM* | u | 8 | -52* | 0.23µM*
CCCCCNC(=O)C(C1CC1)n1c(=O)c(-c2ccco2)nc2ccccc21 (stereo unspecified) | x | 15µM* | x | x | 15 | 13µM*
COc1ccc2nc(SCC(=O)Nc3nccs3)[nH]c2c1 | -1% | -16% | 26% | -16 | 0 | u
CCN(CC)c1nc2c3c(nc4c(c3c1C#N)CC(=O)N4c1ccc(Cl)cc1)NC(C)=N2 | 3% | u | u | 11 | -8 | 18µM*
Cc1ccc(Cn2c(CNC(=O)c3ccc(Cl)c([N+](=O)[O-])c3)nc3cccnc32)cc1 | 9% | u | x | x | x | u
O=C(c1ccc(CSc2nc3ccncc3n2Cc2ccccc2F)cc1)N1CCCCC1 | 3% | -4% | x | x | x | u
CCCNC(=O)c1ccc(N2CCC3(CC2)CC(c2cccc(Br)c2)=NO3)c(NC(=O)c2cccc(C)c2)c1 | -2% | u | u | 1 | -8 | u
CCCCn1nc(NC(=O)c2cccs2)c2cc3cc(OC)ccc3nc21 | x | 18µM* | u | 0 | 4 | 23µM*
Nn1c(SCC(=O)Nc2nccs2)nnc1-c1ccccn1 | x | 16% | 13% | 2 | 7 | 0%
O=C(NC1CC(=O)N(c2ccccc2)C1)c1cccs1 (stereo unspecified) | -3% | -14% | x | x | x | u
CCc1cc(=O)oc2c3c(cc(OCC(=O)NCc4ccccn4)c12)OC(C)(C)CC3 | x | 23µM* | u | 15 | -22 | u
COc1cc(/C=C(/C#N)C(=O)NC(C)c2ccccc2)cc(OC)c1O (stereo unspecified) | x | -21% | -10% | 7 | -2 | u
O=C(c1ccccc1)[C@@H]1O[C@H]1c1ccc(-c2ccccc2)cc1 | 9%[56.1 µM] | 4.2µM* | x | x | x | 4.2µM*
Cc1ccc2nc(Nc3nc(-c4ccccc4)cc(=O)[nH]3)nc(C)c2c1 | 4% | 13µM* | -5% | 1 | u | 8.2µM*
Cc1ccc(NC(=O)Nc2ccc(F)c(Cl)c2)cc1 | -3% | u | u | -12 | -29 | 23µM*
CCOc1ccc(C(=O)NC(=S)Nc2ccccc2N2CCOCC2)cc1Br | -3% | u | u | 8 | -14 | 16µM*
COc1cccc(-c2sc3ccc(OC)cc3c2C#CC(C)(C)O)c1 | -12% | 23µM* | u | 2 | -88* | 18µM*
COc1ccc(/C=C/C(=O)c2ccc(C)s2)cc1 | 8%[56.1 µM] | u | x | x | x | u
CCCCCCSc1cc(C)nc2ncnn12 | 2% | 16µM* | -4% | 11 | 42 | 12µM*
O=C(Nc1nc2ccccc2[nH]1)c1ccc(F)cc1 | 11% | -29% | u | u | -15 | u

Bioassay records (PubChem BioAssay)
